Inconclusive results are not listed. Values without a mark were called inactive. The source made the active and inactive calls. Calls come from the whole dose curve; as a rule, active = well fitted inhibition curve with a large enough effect in the polarisation, with a control signal flat (not every such curve was filed as active); inconclusive = small, poorly fitted or top-dose-only effect, or effect the other way; inactive = flat fitted curve, though single readings scatter; the % refers to the polarisation.
Potency is the fitted concentration of half-maximal effect.

The target in the assay is Peptidyl-prolyl cis-trans isomerase NIMA-interacting 1 (Homo sapiens) (UniProt Q13526). The assay is described as follows: qHTS Validation Assay to Find Inhibitors of Pin1 (AID 504536).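 For activity, negative = inhibition: 0% = full Pin1 enzyme wells and -100% = no-enzyme wells.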 Particulars: Pin1 fluorescence polarization peptide binding assay; series mostly up to 57.5 µM; activity, negative = inhibition: at the top concentration. The essentials: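 Fluorescence polarization competition: compounds (titration) displace HiFluor-488-labeled Pin1-1b peptide from Pin1 (0.3 uM final) in pH 7.5 HEPES buffer with DTT, 10 min at room temperature; %Activity normalized to no-enzyme wells, curves fitted.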
Chain of Peptidyl-prolyl cis-trans isomerase NIMA-interacting 1 (Homo sapiens) (Q13526 whole entry, looked up): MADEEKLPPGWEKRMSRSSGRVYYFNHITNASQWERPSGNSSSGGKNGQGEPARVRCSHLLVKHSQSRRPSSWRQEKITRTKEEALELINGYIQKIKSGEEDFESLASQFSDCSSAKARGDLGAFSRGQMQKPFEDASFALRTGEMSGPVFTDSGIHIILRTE
In the case of `O=C(O)CCC(=O)N1CCCC1C(=O)O` (stereo unspecified), the “activity, negative = inhibition” value was 3.33%.

In the case of `C=C(C)C1CC=C(C(=O)O)CC1` (stereo unspecified), the “activity, negative = inhibition” value was 7.96%.

Regarding `NCC(O)C1CCCCCCC1` (stereo unspecified), the “activity, negative = inhibition” value is -4.12%.

Consider `NC(=O)CNCCC(c1ccccc1)c1ccccc1`, for which the “activity, negative = inhibition” value is -6.91%.

Consider `COc1ccccc1N1CCN(CCCNc2c(C)c(=O)n(C)c(=O)n2C)CC1`, for which the “activity, negative = inhibition” value is 7.4%.

In the case of `C[C@@]1(C2CCCC2)Cc2cc(OCC(=O)O)c(Cl)c(Cl)c2C1=O`, the “activity, negative = inhibition” value was 0.352%.

As to `N[C@@H](CS(=O)O)C(=O)O`, the “activity, negative = inhibition” value was 0.64%.

On to `COC(=O)C(C)(N)Cc1ccc(O)cc1` (stereo unspecified), for which the “activity, negative = inhibition” value was 6.2%.

Take `O=C(O)/C(=C/c1c(C(=O)O)[nH]c2cc(Cl)cc(Cl)c12)c1ccccc1`: the “activity, negative = inhibition” value was -15.8%.

Regarding `Cn1c(=O)[nH]c2ncn(C)c2c1=O`, the “activity, negative = inhibition” value is 1.17%.

As for `CCCCCCCCCCCCCCCCCCOC[C@H](COP(=O)([O-])OCC[N+](C)(C)C)OC`, the “activity, negative = inhibition” value was -0.713%.

Turning to `O=C(O)/C=C/c1ccc(O)c(O)c1`, the “activity, negative = inhibition” value was -2.86%.

`N[C@@H](Cc1ccc(O)c(I)c1)C(=O)O`: the “activity, negative = inhibition” value is -3.37%.

On to `NC(=O)c1cc[n+](CC2=C(C(=O)O)N3C(=O)[C@@H](NC(=O)[C@@H](c4ccccc4)S(=O)(=O)[O-])[C@H]3SC2)cc1`, for which the Potency was 9.53 µM (active).

Regarding `O=[N+]([O-])c1cccc2cn[nH]c12`, the “activity, negative = inhibition” value is -2.55%.

In the case of `c1ccc2nc(C3=NCCN3)ccc2c1`, the “activity, negative = inhibition” value was -4.57%.

Regarding `COc1ccccc1N1CCN(CCCCNC(=O)c2ccc3ccccc3c2)CC1`, the “activity, negative = inhibition” value is -0.487%.

As to `O=c1onc2n1-c1cc(Br)ccc1OC2`, the “activity, negative = inhibition” value is 0.124%.

Consider `CC(C)NC[C@H](O)COc1ccc(CC(N)=O)cc1`, for which the “activity, negative = inhibition” value was 7.94%.

As for `NC(N)=NC(N)=Nc1ccccc1`, the “activity, negative = inhibition” value is -5.86%.

With `C#CCn1c(=O)c2c(ncn2C)n(C)c1=O`, the “activity, negative = inhibition” value is -0.0327%.

Take `O=C(OCCN1CCOCC1)C1(c2ccccc2)CCCCC1`: the “activity, negative = inhibition” value is -6.98%.

`Nc1ccc(-c2nc3ccc(-c4nc5ccc(N)cc5[nH]4)cc3[nH]2)cc1`: the “activity, negative = inhibition” value is -10.5%.

In the case of `CCC(=O)N1CCN(C(=O)c2ccccc2)CC1`, the “activity, negative = inhibition” value is -10.7%.

As to `Nc1ccc(N2C(=O)c3ccccc3C2=O)c(Cl)c1`, the “activity, negative = inhibition” value was 0.133%.

With `NC(N)=N[C@@H](CCC(=O)O)C(=O)O`, the “activity, negative = inhibition” value is -3.48%.

As to `CC1CCN(CC[C@H]2CCCN2S(=O)(=O)c2cccc(O)c2)CC1`, the “activity, negative = inhibition” value is -5.48%.

Turning to `CC(C)Cn1c(=O)n(C)c(=O)c2[nH]cnc21`, the “activity, negative = inhibition” value was -11.8%.

Regarding `NCCCNCCCCNCCCN`, the “activity, negative = inhibition” value was 14.4%.

Consider `CCCCCCCCCC[Si](C)(C)CCC(=O)NC(Cc1ccc(C)cc1)c1ccccc1` (stereo unspecified), for which the “activity, negative = inhibition” value is 1.18%.

With `CNc1ncnc2c1ncn2[C@H]1C[C@H](OP(=O)(O)O)[C@@H](COP(=O)(O)O)O1`, the “activity, negative = inhibition” value is 0.515%.

For the molecule `NCCS(=O)O`, the “activity, negative = inhibition” value was -7.98%.

With `N=C(N)SCCN`, the “activity, negative = inhibition” value was -3.24%.

Consider `NC1(C(=O)O)CC1`, for which the “activity, negative = inhibition” value was 3.77%.

`O=C(O)c1cc(=O)cc(C(=O)O)[nH]1`: the “activity, negative = inhibition” value is 0.288%.

As to `c1ccc(C2CN3CCSC3=N2)cc1` (stereo unspecified), the “activity, negative = inhibition” value was 6.23%.

The values above are taken from PubChem BioAssay (NCATS).
